An excerpt weighted towards active compounds, which were near 1.2% of everything screened.
PfHsp40 yeast – restores yeast growth despite PfHsp40 toxicity | S. cerevisiae expressing PfHsp40, growth rescue, ATP luminescence | growth rescue, % at 12.5 µM | 0.68% of 340,000 active; in the data active means growth rescue above about 28%, passing the limit was not always enough;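 further: yeast W303a lacking pdr1 and pdr3 grown in galactose medium; growth measured after three days at 30 °C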
Y pestis TopoI – inhibitors of Yersinia pestis topoisomerase I; Y. pestis Topo-I cleavage product accumulation, plate reader; activity, % at 10 µM; 0.064% of 360,000 active; AID 504884; in the data active means activity above about 50%, passing the limit was not always enough
FadD28 binding – M. tuberculosis FadD28 bisubstrate binding inhibition; FadD28 bisubstrate probe binding, fluorescence polarization; inhibition, % at 12.5 µM; 0.22% of 360,000 active; in the data active means inhibition above about 8.5%, passing the limit was not always enough
BioA inh – inhibitors of Mycobacterium tuberculosis BioA enzyme; 0.096% of 360,000 active; purified M. tuberculosis BioA enzyme, plate reader; inhibition, % at 9.99 µM; AID 602481; in the data active means inhibition above about 40%
TcdB GH inh – inhibitors of Clostridioides difficile toxin B glycohydrolase; P18177; TcdB glycohydrolase enzymatic assay, plate reader; inhibition, % at 9.99 µM; 0.24% of 350,000 active; in the data active means inhibition above about 10%
Target sequence (P18177 whole entry, looked up): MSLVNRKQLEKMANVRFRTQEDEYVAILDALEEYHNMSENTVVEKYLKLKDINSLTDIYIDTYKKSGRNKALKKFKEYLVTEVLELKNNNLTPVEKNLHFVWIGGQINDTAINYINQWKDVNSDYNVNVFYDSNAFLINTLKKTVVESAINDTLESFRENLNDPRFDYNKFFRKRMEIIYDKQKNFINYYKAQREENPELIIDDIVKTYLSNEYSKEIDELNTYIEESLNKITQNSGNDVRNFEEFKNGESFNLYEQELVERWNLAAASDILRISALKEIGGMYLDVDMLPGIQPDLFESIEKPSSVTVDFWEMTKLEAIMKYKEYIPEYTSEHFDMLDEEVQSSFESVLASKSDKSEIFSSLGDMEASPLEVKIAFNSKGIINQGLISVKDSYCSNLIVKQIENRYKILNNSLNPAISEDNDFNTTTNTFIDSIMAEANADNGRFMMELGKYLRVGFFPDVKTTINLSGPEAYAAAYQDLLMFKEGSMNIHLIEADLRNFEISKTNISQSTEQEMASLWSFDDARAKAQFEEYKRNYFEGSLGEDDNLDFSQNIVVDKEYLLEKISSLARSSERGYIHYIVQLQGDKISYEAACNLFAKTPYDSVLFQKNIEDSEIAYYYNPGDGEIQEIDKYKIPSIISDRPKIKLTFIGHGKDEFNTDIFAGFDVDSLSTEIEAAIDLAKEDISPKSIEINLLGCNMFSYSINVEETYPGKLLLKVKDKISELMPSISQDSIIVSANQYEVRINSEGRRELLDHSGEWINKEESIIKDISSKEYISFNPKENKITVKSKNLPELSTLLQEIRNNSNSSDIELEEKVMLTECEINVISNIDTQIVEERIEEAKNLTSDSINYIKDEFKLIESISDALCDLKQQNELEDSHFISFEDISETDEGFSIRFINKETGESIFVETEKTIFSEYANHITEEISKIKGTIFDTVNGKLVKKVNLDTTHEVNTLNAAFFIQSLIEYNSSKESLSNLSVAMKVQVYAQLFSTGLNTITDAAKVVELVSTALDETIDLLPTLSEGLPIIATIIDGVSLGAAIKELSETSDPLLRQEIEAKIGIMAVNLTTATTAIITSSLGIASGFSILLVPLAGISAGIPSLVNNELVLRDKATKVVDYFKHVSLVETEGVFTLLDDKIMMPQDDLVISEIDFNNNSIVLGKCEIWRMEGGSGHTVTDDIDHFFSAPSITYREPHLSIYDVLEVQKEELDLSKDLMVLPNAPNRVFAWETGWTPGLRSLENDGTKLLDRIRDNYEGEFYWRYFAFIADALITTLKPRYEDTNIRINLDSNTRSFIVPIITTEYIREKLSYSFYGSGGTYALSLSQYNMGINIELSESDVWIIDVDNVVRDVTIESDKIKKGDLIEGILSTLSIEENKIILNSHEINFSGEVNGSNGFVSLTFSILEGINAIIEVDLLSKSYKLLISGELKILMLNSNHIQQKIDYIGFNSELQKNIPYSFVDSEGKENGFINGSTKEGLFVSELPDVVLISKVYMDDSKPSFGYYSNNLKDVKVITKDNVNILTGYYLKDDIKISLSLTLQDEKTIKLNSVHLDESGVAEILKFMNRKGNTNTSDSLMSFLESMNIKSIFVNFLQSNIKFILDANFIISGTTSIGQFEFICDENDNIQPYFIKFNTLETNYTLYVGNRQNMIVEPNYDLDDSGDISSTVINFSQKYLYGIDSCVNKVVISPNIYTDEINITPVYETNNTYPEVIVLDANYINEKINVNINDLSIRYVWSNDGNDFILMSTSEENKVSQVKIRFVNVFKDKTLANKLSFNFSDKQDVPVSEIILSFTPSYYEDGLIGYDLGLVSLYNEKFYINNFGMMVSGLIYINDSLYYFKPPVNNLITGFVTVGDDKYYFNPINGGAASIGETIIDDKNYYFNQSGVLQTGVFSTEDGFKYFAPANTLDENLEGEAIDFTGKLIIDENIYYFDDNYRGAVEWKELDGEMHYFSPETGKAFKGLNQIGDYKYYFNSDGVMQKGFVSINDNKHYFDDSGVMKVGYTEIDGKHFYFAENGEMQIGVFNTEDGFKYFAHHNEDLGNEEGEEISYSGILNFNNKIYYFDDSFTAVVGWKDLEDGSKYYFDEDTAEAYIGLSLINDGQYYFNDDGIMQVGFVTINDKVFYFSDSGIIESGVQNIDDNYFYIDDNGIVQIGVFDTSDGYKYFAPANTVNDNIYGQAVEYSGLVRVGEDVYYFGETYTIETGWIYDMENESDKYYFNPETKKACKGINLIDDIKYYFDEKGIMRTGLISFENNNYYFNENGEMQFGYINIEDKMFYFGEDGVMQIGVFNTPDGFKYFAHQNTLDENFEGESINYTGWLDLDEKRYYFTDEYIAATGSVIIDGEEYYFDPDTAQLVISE
PrP 5UTR inh – inhibition of PrP 5' UTR reporter expression. inhibition, % (test concentration not listed). cell-based PrP 5' UTR mRNA reporter, plate reader. 0.35% of 340,000 active; in the data active means inhibition above about 52%; further: 0 = median of the neutral control wells
An asterisk follows results filed as active.

Results for O=C(CN1C(=O)NC2(CCOc3ccccc32)C1=O)c1ccc(Br)cc1 (stereo not given) ?
PfHsp40 yeast: -0.7; Y pestis TopoI: 11.2; FadD28 binding: 21.4*; BioA inh: 0.2; TcdB GH inh: 0.3; PrP 5UTR inh: -12.8

Results for CCN(C(C)=O)c1cnc(C=NNC(N)=S)c2ccccc12 ?
PfHsp40 yeast: 82.3*; Y pestis TopoI: 7.3; FadD28 binding: -1.9; TcdB GH inh: -4.8; PrP 5UTR inh: 16.3

What do the screens show for `CC(C)NC(=O)N(C)C[C@H]1Oc2ccc(NS(=O)(=O)c3ccccc3)cc2CC(=O)N([C@H](C)CO)C[C@@H]1C`?
BioA inh: 0.8; TcdB GH inh: -2.7

Results for CCn1c(SCC(=O)Nc2ccc(NC(C)=O)cc2)nc2c([nH]c3ccccc32)c1=O ?
PfHsp40 yeast: 40.8*; Y pestis TopoI: 3.6; FadD28 binding: -1.4; BioA inh: -1.7; TcdB GH inh: -0.9; PrP 5UTR inh: -8.2

What do the screens show for `CO[C@H]1CN(C)C(=O)c2cc(NC(C)=O)ccc2OC[C@@H](C)N(CCC(F)(F)F)C[C@H]1C`?
BioA inh: -3.0; TcdB GH inh: -0.9

What do the screens show for `Cn1c(COc2ccc3ccccc3c2)nnc1SCC(N)=O`?
PfHsp40 yeast: -1.3; Y pestis TopoI: 7.8; FadD28 binding: -5.2; BioA inh: 0.1; PrP 5UTR inh: -48.9

Results for C[C@H](CO)N1C[C@H](C)[C@@H](CN(C)C(=O)CCC(F)(F)F)OCCCC[C@H](C)Oc2ccc(NC(=O)Cc3ccccc3)cc2C1=O ?
BioA inh: 0.1; TcdB GH inh: 0.2

What do the screens show for `COc1ccc(O)c(C(=O)CC(=O)c2ccc(F)cc2)c1`?
PfHsp40 yeast: 230.5*; Y pestis TopoI: -11.8; FadD28 binding: -1.4; BioA inh: 0.1; PrP 5UTR inh: 11.3

What do the screens show for `Cc1cc(C)cc(NC(=O)Nc2ccc3c(c2)C(=O)N(C)[C@@H]2CC[C@@H](CC(=O)O)O[C@@H]2CO3)c1`?
BioA inh: -2.3

Results for CCCNC(=O)N(C)C[C@@H]1Oc2ncc(-c3ccccc3)cc2C(=O)N([C@@H](C)CO)C[C@@H]1C ?
BioA inh: -2.4; TcdB GH inh: 1.2

How did CN(C)C(=O)C[C@H]1C[C@H]2c3cc(NC(=O)Nc4ccccc4)ccc3O[C@H]2[C@H](CO)O1 do in these assays?
BioA inh: -1.4

How did Cc1nc(SC(C)C(=O)Nc2cccc(C(F)(F)F)c2)c2c(C)c(C(=O)O)sc2n1 (stereo not given) do in these assays?
PfHsp40 yeast: 48.8*; Y pestis TopoI: -1.6; FadD28 binding: -3.3; TcdB GH inh: -1.5; PrP 5UTR inh: -9.1

How did CCCCCCSc1ccc(-c2nc3cnccn3c2NCCCC)cc1 do in these assays?
PfHsp40 yeast: 36.6*; Y pestis TopoI: 7.7; FadD28 binding: -5.1; BioA inh: -0.6; TcdB GH inh: 1.5; PrP 5UTR inh: -1.4

What do the screens show for `CCc1ccc(C(C)NC(=S)NC2CCCCC2)cc1` (stereo not given)?
PfHsp40 yeast: 82.7*; Y pestis TopoI: 8.5; FadD28 binding: -1.7; BioA inh: -0.8; PrP 5UTR inh: -14.1

Results for O=C1NC(=O)N(Cc2ccc(F)cc2)C(=O)/C1=C\c1ccoc1 ?
PfHsp40 yeast: 1.7; Y pestis TopoI: -16.4; FadD28 binding: 10.7*; BioA inh: -5.1; TcdB GH inh: 0.0; PrP 5UTR inh: 5.3

What do the screens show for `CCC(=O)N(C)C[C@@H]1Oc2cc(C#Cc3ccncc3)ccc2S(=O)(=O)N([C@H](C)CO)C[C@H]1C`?
BioA inh: -1.2; TcdB GH inh: 0.1

How did COCCn1c(NC(=S)NC(=O)C2CC2)cc(=O)[nH]c1=O do in these assays?
PfHsp40 yeast: -1.3; Y pestis TopoI: -10.6; FadD28 binding: -0.2; BioA inh: -3.3; TcdB GH inh: 23.0*; PrP 5UTR inh: -6.4

Results for Cc1ccc(Nc2n[nH]c(=S)s2)cc1 ?
Y pestis TopoI: -2.6; FadD28 binding: 1.4; BioA inh: 0.0; TcdB GH inh: 2.0

What do the screens show for `CN(C(=O)c1ccc(NC(=O)Cc2ccc(NC(=O)C3CCN(C(=O)C4CCCC4)CC3)cc2)cc1)C1CC1`?
PfHsp40 yeast: 36.4*; Y pestis TopoI: 26.0; FadD28 binding: 0.2; BioA inh: -2.4; TcdB GH inh: 0.0; PrP 5UTR inh: -7.9

What do the screens show for `N=C(N)SCCc1cnc[nH]1`?
PfHsp40 yeast: -0.8; Y pestis TopoI: -4.0; FadD28 binding: -0.1; BioA inh: 0.4; TcdB GH inh: 0.9; PrP 5UTR inh: -10.4

Results for CCOc1ccc(NC(=O)C2CCCN(S(=O)(=O)c3ccc4[nH]c(=O)ccc4c3)C2)cc1 (stereo not given) ?
PfHsp40 yeast: 48.6*; Y pestis TopoI: 6.1; FadD28 binding: -2.4; BioA inh: 0.4; TcdB GH inh: 0.6; PrP 5UTR inh: 6.9

How did C[C@H]1CN([C@@H](C)CO)C(=O)Cc2cc(NC(=O)Nc3ccccc3)ccc2O[C@H]1CN(C)C(=O)Nc1cccc2ccccc12 do in these assays?
BioA inh: 5.0; TcdB GH inh: 0.7

Results for Oc1ccc(C=NC2CCCCC2)c(O)c1 ?
PfHsp40 yeast: 35.3*; Y pestis TopoI: 3.5; FadD28 binding: -3.9; TcdB GH inh: 1.6; PrP 5UTR inh: -32.2

What do the screens show for `COc1cccc(C(=O)OCC(=O)Nc2cc(C)on2)c1OC`?
PfHsp40 yeast: 0.5; Y pestis TopoI: -2.7; FadD28 binding: -0.1; BioA inh: -0.9; TcdB GH inh: 10.0*; PrP 5UTR inh: -13.4

What do the screens show for `COc1ccc(-c2nnc(SCC(=O)NCc3cccs3)n2C)cc1`?
PfHsp40 yeast: -1.9; Y pestis TopoI: -1.7; FadD28 binding: -1.0; BioA inh: 0.1; PrP 5UTR inh: -25.4

How did COCCCn1c(-c2ccc(OC)cc2)cc(C(=O)NC2CCCCCCC2)c1C do in these assays?
PfHsp40 yeast: 3.6; Y pestis TopoI: 56.1*; FadD28 binding: -2.3; TcdB GH inh: -0.4; PrP 5UTR inh: -14.1

How did C[C@@H]1O[C@@H](O[C@H]2C[C@@H](O)[C@]3(CO)[C@@H]4C(CC[C@]3(O)C2)[C@@]2(O)CC[C@H](C3COC(=O)C3)[C@@]2(C)C[C@H]4O)[C@H](O)[C@H](O)[C@H]1O (stereo not given in full) do in these assays?
PfHsp40 yeast: 1.7; Y pestis TopoI: -0.1; FadD28 binding: -0.2; BioA inh: -0.2; TcdB GH inh: 0.5; PrP 5UTR inh: 48.4

What do the screens show for `O=C(C[C@H]1CC[C@H](NS(=O)(=O)c2cccc(F)c2)[C@@H](CO)O1)NCc1ccc2c(c1)OCO2`?
BioA inh: 1.4; TcdB GH inh: 0.3

Results for Clc1c(Cl)c(Cl)c2n[nH]nc2c1Cl ?
PfHsp40 yeast: 59.0*; Y pestis TopoI: 3.0; FadD28 binding: -17.7; TcdB GH inh: -4.3; PrP 5UTR inh: -28.0

Results for CCC(=O)N1[C@H](CNC(=O)CN2CCOCC2)[C@@H](c2ccccc2)[C@@H]1CO ?
BioA inh: 5.6

What do the screens show for `CC1=C(C(=O)OCC2CCCO2)C(c2coc3ccccc3c2=O)C2=C(CCCC2=O)N1` (stereo not given)?
PfHsp40 yeast: -2.1; Y pestis TopoI: 1.7; FadD28 binding: -0.4; TcdB GH inh: 13.1*; PrP 5UTR inh: -6.8

Screening results as filed in PubChem.
